Bioassay records (PubChem BioAssay)
This is a sample that favours compounds with a hit; in the whole collection about 2.5% have one here.
BJeLR viab HTS: compounds reducing viability of BJeLR cells. viability loss activity score, % (test concentration not listed). 30,000 compounds, 0.64% hits. BJeLR fibroblasts viability, CellTiterGlo ATP luminescence, 48 h; HRASV12, hTERT and SV40 LT/ST transformed; in the data active means viability loss activity score above about 50%;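 further: higher score means fewer live cells and less ATP luminescence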
U2OS ROS induce: raises reactive oxygen species in U2OS cancer cells | AID 624156 | ROS induction (% of piperlongumine), % at 10 µM | 46,000 compounds, 2% hits | U2OS ROS induction, H2DCF-DA fluorescence; in the data active means ROS induction above about 79%, passing the limit was not always enough;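 further: 0% = DMSO vehicle median and 100% = reference compound median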
YB-1 expression: YB-1 expression inhibition; 30,000 compounds, 0.37% hits; delta delta Cp (YB-1 minus CDIP) (no concentration beside the values); U2OS, qRT-PCR YB-1 vs CDIP delta delta Cp, 16 h; active compounds read high; zero = DMSO, each unit about twofold;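 active means delta delta Cp rounded down to an integer at or above 3, about 3 SD of DMSO wells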;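 further: higher means less YB-1 transcript or more CDIP transcript relative to DMSO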
MITF inh: MITF inhibition. inhibition, % (concentration not given with the values). 37,000 compounds, 0.28% hits. AID 2240. TRPM1 promoter luciferase, luminescence, 24 h; in the data active means inhibition above about 85%;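 further: human melanocyte line stably carrying TRPM1 promoter luciferase reporter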
The depositor's hits bear a star; u = inconclusive; x = not tested or not shown.

SMILES	BJeLR viab HTS	U2OS ROS induce	YB-1 expression	MITF inh
c1ccc(CN(CCN(Cc2ccccn2)Cc2ccccn2)Cc2ccccn2)nc1	110*	-2	-0.37	88*
COc1ccc(CN(C)C[C@H]2OCCCC[C@@H](C)Oc3ccc(NS(=O)(=O)c4ccc(C)cc4)cc3C(=O)N([C@H](C)CO)C[C@@H]2C)cc1	x	29	-0.65	1
C/C=C(/C)C(=O)O[C@H]1[C@H](OC(=O)/C(C)=C\C)[C@]2(CO)[C@H](O)C[C@]3(C)C(=CCC4[C@@]5(C)CC[C@H](OC6OC(C(=O)O)C(O)C(OC7OC(C)C(O)C(OC8OC(CO)C(O)C(O)C8O)C7O)C6O)C(C)(C)C5CC[C@]43C)[C@@H]2CC1(C)C (stereo not given in full)	125*	-38	-1.1	102*
COc1ccc(S(=O)(=O)N(C)C[C@@H]2OCCCC[C@@H](C)Oc3ccc(NC(=O)NC4CCCCC4)cc3C(=O)N([C@H](C)CO)C[C@@H]2C)cc1	x	140*	-0.0028	8
CCN1C(=O)S/C(=C\c2ccc3c(c2)OCO3)C1=O	-3	x	x	x
C[C@H]1CN([C@@H](C)CO)C(=O)c2cc(NC(=O)Cc3ccccc3)ccc2O[C@@H]1CN(C)Cc1ccc(-c2ccccc2)cc1	-7	177*	0.73	-6
CO[C@@]12[C@H](COC(N)=O)C3=C(C(=O)C(C)=C(N)C3=O)N1C[C@@H]1N[C@@H]12	58*	-7	0.45	65
C[C@@H]1CN([C@H](C)CO)C(=O)c2cccc(NC(=O)c3nc4ccccc4s3)c2O[C@H]1CN(C)Cc1ccc(C(=O)Nc2ccccc2N)cc1	x	150*	-0.27	40
C[C@@H]1CCCCO[C@H](CN(C)Cc2ccc(Cl)c(Cl)c2)[C@@H](C)CN([C@H](C)CO)C(=O)c2cc(NC(=O)Cc3ccccc3)ccc2O1	x	25	0.26	15
Cc1ccc2nc(C(F)(F)F)cc(N3CCN(/C=C(/C#N)S(=O)(=O)c4ccccn4)CC3)c2c1	-6	93*	x	x
C[C@@H]1CN([C@@H](C)CO)C(=O)c2cccc(NC(=O)CCCCCC(=O)Nc3ccccc3N)c2O[C@H]1CN(C)CC1CCCCC1	x	82*	-0.49	64
COCCOC(=O)N1C(=O)[C@@]2(c3cc(C#CC4=CCCCC4)ccc31)[C@H](C(N)=O)[C@H]1C(=O)O[C@H](c3ccccc3)[C@H](c3ccccc3)N1[C@@H]2c1ccc(O)cc1	x	6	-0.044	x
CC(C)C[C@@H](NC(=O)OCC1c2ccccc2-c2ccccc21)C(=O)O	6	-1	0.32	-55
C[C@H]1CN([C@@H](C)CO)C(=O)c2cc(N(C)C)ccc2O[C@@H]1CN(C)Cc1ccc(-c2ccccc2)cc1	-2	206*	0.2	1
Cc1ccc(S(=O)(=O)N(C)C[C@@H]2OCCCC[C@@H](C)Oc3ccc(NS(=O)(=O)c4ccc(Cl)cc4)cc3C(=O)N([C@H](C)CO)C[C@@H]2C)cc1	x	111*	-0.68	54
COc1ccc(C2SCC(C(=O)NC(C)C)N2C(=O)Nc2ccc(C)c(C)c2)cc1 (stereo not given)	3	-5	x	x
COc1cccc(OCc2nc(-c3ccc(OC)c(OC)c3)no2)c1	x	x	x	-18
C[C@@H]1CN([C@@H](C)CO)C(=O)c2cccc(NC(=O)c3cnccn3)c2O[C@@H]1CN(C)Cc1ccc(Cl)c(Cl)c1	-2	4	-0.18	-21
C=CCn1c(=O)c2c(C)c(C)sc2n2c(Nc3ccc(C(=O)OCC)cc3)nnc12	-3	194*	-0.15	0
COc1ccc(CN(C)C[C@@H]2Oc3ccc(NC(=O)NC4CCCCC4)cc3CC(=O)N([C@H](C)CO)C[C@H]2C)cc1	x	0	6.7*	7
CCOc1ccc(/C=C/C(=O)Nc2nc(-c3ccc(C)cc3)c(C)s2)cc1	10	x	x	x
CCCCn1nnc2c(=O)oc3ccccc3c21	3	187*	x	x
CSC(=NCc1ccccc1)Nc1cc(-c2ccccc2)[nH]n1	-2	-11	x	x
Cc1noc(C)c1NC(=O)N(C)C[C@H]1Oc2ccc(NC(=O)NC3CCCCC3)cc2CC(=O)N([C@@H](C)CO)C[C@@H]1C	x	104*	0.19	-14
Cc1ccc(C2CC(=O)n3nc(N)nc3N2)cc1 (stereo not given)	1	-5	x	x
SMILES	BJeLR viab HTS	U2OS ROS induce	YB-1 expression	MITF inh
COc1ccc(CN(C)C[C@@H]2Oc3ccc(NC(=O)c4ccncc4)cc3C(=O)N([C@H](C)CO)C[C@H]2C)cc1	0	149*	-0.29	-1
Cc1noc(C)c1S(=O)(=O)N(C)C[C@H]1Oc2c(NC(=O)c3ccc(-c4nccs4)cc3)cccc2C(=O)N([C@H](C)CO)C[C@H]1C	4	106*	-0.27	-14
O=C(NCc1cccnc1)c1ccc(/C=C2\Sc3ccccc3N(Cc3ccccc3F)C2=O)cc1	123*	x	x	x
C[C@H]1CN([C@@H](C)CO)C(=O)c2cccc(NC(=O)c3nc4ccccc4s3)c2O[C@H]1CN(C)Cc1ccc(C(=O)Nc2ccccc2N)cc1	x	172*	0.19	24
Cc1ccc(N2C(=S)NC3c4cc(Cl)ccc4OC2(C)C3C(=O)Nc2ccc(C)cc2C)cc1 (stereo not given)	2	3	x	x
Cc1ccc(S(=O)(=O)N(C)C[C@H]2Oc3ccc(NS(=O)(=O)c4ccc(Cl)cc4)cc3CC(=O)N([C@@H](C)CO)C[C@H]2C)cc1	x	212*	-0.12	7
O=C1CCCC2=C1C(c1ccccc1Cl)N=C(Nc1nc3ccccc3s1)N2 (stereo not given)	-5	178*	-0.071	23
Cn1c(C(=O)NCCN2CCCCCC2)cc2sccc21	6	-9	x	x
COc1ccc2c(c1)O[C@@H]1COc3cc(OC)c(OC)cc3[C@@H]1C2=O	17	0	-0.21	110*
C=CCNC(=O)[C@@H]1[C@H]2C(=O)O[C@H](c3ccccc3)[C@H](c3ccccc3)N2[C@H](c2ccccc2OCCO)[C@@]12C(=O)Nc1ccc(C#CCCO)cc12	x	135*	-0.086	x
CC(CNC(=O)c1cc2oc3ccccc3c2n1C)c1ccccc1 (stereo not given)	15	u	x	x
COc1cc2oc(-c3ccc(O)cc3)cc(=O)c2c(O)c1OC	-1	63	-0.056	-27
CCc1ccc(-c2nc(C(N)=O)c3[nH]c(=O)n(-c4ccccc4)c3n2)cc1	0	-12	x	x
CCCCn1c2ccccc2c2nnc(SCCN3CCOCC3)nc21	x	155*	x	-13
Fc1ccc(-n2cc(-c3ccccc3)c3c(NCCC4=CCCCC4)ncnc32)cc1	0	31	x	x
Cc1ccc(-c2nc(C(=O)N(C)c3cc(C)ccc3C)c3n2CCCCC3)cc1	5	8	x	x
Cc1ccc2oc(-c3cc(NC(=O)c4ncn[nH]4)ccc3O)nc2c1	x	147*	x	-8
C[C@H](CO)N1C[C@H](C)[C@H](CN(C)Cc2cccc(C(F)(F)F)c2)Oc2ncc(-c3cc4ccccc4o3)cc2C1=O	x	248*	0.21	x
O=C(NC(=O)c1c(Cl)cccc1Cl)Nc1nc2cc(F)ccc2s1	7	-2	x	x
CCS(=O)(=O)CCSc1nc(-c2ccccc2)cc(-c2ccccc2)c1C#N	2	98*	x	x
COc1cc(O)c2c(=O)c(OC)c(-c3cc(O)c(OC)c(OC)c3)oc2c1	-6	11	0.71	-8
